Assay results from ChEMBL document CHEMBL1961873, “Compounds: GSK PKIS; Assays: Nanosyn kinase panel” (2012).

Experiments:
[1] = molecular target: Tyrosine-protein kinase Fer (Homo sapiens) (UniProt P16591); details: at 1 µM
[2] = molecular target: Tyrosine-protein kinase Fes/Fps (Homo sapiens) (UniProt P07332); details: at 0.1 µM
[3] = molecular target: Tyrosine-protein kinase Fes/Fps (Homo sapiens) (UniProt P07332); details: at 1 µM
[4] = molecular target: Fibroblast growth factor receptor 1 (Homo sapiens) (UniProt P11362); details: at 0.1 µM
[5] = molecular target: Fibroblast growth factor receptor 1 (Homo sapiens) (UniProt P11362); details: at 1 µM
[6] = molecular target: Fibroblast growth factor receptor 2 (Homo sapiens) (UniProt P21802); details: at 0.1 µM
[7] = molecular target: Fibroblast growth factor receptor 2 (Homo sapiens) (UniProt P21802); details: at 1 µM
[8] = molecular target: Fibroblast growth factor receptor 3 (Homo sapiens) (UniProt P22607); details: at 0.1 µM
[9] = molecular target: Fibroblast growth factor receptor 3 (Homo sapiens) (UniProt P22607); details: at 1 µM
[10] = molecular target: Fibroblast growth factor receptor 4 (Homo sapiens) (UniProt P22455); details: at 0.1 µM
[11] = molecular target: Fibroblast growth factor receptor 4 (Homo sapiens) (UniProt P22455); details: at 1 µM
[12] = molecular target: Tyrosine-protein kinase Fgr (Homo sapiens) (UniProt P09769); details: at 0.1 µM
[13] = molecular target: Tyrosine-protein kinase Fgr (Homo sapiens) (UniProt P09769); details: at 1 µM
[14] = molecular target: Vascular endothelial growth factor receptor 1 (Homo sapiens) (UniProt P17948); details: at 0.1 µM
[15] = molecular target: Vascular endothelial growth factor receptor 1 (Homo sapiens) (UniProt P17948); details: at 1 µM
[16] = molecular target: Receptor-type tyrosine-protein kinase FLT3 (Homo sapiens) (UniProt P36888); details: at 0.1 µM
[17] = molecular target: Receptor-type tyrosine-protein kinase FLT3 (Homo sapiens) (UniProt P36888); details: at 1 µM
[18] = test system: T1, Receptor-type tyrosine-protein kinase FLT3 (Homo sapiens), P36888 [D835Y]; details: at 0.1 µM
T1 sequence (whole entry): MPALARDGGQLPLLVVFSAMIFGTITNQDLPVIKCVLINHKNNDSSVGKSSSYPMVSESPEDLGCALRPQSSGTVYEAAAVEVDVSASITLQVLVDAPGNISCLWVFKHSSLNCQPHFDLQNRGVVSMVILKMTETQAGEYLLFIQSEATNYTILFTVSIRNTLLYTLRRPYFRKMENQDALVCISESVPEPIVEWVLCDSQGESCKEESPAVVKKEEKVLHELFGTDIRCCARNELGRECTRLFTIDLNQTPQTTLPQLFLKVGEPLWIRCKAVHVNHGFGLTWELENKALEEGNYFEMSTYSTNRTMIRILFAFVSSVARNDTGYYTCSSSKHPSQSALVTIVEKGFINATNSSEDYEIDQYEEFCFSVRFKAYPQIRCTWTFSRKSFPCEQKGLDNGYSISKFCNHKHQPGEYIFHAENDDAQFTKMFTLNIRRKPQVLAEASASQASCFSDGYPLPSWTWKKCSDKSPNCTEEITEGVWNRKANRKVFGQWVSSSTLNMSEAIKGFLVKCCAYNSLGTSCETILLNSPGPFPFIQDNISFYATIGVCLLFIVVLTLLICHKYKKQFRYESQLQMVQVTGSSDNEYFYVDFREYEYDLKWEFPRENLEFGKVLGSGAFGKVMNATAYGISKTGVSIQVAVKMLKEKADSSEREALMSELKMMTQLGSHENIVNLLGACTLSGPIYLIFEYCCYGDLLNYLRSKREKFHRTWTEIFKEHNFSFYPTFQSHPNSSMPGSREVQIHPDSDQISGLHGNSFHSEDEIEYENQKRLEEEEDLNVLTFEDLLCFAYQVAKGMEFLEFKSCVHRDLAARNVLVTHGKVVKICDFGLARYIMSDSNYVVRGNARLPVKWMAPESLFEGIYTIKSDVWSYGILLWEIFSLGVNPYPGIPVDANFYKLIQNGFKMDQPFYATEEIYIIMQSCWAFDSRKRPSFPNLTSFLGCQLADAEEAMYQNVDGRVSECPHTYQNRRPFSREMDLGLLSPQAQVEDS

[19] = molecular target: Non-receptor tyrosine-protein kinase TYK2 (Homo sapiens) (UniProt P29597); details: at 1 µM;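 further: values are mean percent inhibition of TYK2 kinase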
[20] = molecular target: T2, Tyrosine-protein kinase receptor TYRO3 (Homo sapiens) (UniProt Q06418); details: at 0.1 µM;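 further: reported percentages are averaged inhibition values of TYRO3 kinase activity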
T2 sequence (whole entry): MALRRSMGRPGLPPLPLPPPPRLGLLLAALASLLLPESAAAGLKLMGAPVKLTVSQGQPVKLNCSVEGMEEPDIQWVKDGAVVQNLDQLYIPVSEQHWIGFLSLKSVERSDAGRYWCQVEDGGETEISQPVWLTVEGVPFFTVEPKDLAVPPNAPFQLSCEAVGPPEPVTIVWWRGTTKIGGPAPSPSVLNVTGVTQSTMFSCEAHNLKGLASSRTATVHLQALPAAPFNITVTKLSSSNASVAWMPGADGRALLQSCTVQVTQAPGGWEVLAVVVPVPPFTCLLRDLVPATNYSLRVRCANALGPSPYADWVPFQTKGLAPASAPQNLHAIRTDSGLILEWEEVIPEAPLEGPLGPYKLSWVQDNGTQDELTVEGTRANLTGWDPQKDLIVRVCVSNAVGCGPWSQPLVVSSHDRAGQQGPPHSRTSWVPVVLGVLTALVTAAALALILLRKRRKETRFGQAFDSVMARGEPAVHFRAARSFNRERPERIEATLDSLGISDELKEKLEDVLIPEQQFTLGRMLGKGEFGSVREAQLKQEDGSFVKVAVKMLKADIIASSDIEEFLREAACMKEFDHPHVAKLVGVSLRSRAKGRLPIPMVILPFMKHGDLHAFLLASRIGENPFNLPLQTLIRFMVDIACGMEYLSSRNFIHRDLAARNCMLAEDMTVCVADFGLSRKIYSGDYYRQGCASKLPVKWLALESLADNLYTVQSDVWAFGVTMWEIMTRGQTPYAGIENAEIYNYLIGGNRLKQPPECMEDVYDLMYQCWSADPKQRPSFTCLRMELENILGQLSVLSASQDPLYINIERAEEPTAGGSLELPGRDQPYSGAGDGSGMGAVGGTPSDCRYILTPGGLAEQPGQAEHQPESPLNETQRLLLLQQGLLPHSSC

Chain of Fibroblast growth factor receptor 3 (Homo sapiens) (P22607 23-806 limits assumed): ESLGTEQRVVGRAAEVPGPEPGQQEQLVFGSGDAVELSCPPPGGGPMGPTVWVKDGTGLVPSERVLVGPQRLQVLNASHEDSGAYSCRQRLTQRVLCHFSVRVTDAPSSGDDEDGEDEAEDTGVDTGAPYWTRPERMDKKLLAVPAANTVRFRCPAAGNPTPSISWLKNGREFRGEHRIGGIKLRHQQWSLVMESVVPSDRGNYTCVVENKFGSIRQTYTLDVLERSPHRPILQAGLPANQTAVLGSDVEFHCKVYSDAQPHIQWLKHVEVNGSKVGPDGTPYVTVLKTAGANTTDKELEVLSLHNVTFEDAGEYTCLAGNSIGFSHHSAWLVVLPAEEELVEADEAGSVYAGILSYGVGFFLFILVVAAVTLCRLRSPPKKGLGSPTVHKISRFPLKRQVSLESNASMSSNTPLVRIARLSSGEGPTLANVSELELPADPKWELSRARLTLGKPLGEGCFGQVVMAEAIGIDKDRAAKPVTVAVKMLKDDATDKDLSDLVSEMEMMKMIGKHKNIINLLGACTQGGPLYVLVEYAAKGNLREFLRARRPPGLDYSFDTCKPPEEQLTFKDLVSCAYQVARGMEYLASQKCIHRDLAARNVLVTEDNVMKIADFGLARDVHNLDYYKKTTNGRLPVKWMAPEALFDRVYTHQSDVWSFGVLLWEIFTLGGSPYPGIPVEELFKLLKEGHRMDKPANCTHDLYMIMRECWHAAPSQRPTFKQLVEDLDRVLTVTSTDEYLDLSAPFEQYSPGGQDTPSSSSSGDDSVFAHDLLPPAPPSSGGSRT
Chain of Non-receptor tyrosine-protein kinase TYK2 (Homo sapiens) (P29597 whole entry): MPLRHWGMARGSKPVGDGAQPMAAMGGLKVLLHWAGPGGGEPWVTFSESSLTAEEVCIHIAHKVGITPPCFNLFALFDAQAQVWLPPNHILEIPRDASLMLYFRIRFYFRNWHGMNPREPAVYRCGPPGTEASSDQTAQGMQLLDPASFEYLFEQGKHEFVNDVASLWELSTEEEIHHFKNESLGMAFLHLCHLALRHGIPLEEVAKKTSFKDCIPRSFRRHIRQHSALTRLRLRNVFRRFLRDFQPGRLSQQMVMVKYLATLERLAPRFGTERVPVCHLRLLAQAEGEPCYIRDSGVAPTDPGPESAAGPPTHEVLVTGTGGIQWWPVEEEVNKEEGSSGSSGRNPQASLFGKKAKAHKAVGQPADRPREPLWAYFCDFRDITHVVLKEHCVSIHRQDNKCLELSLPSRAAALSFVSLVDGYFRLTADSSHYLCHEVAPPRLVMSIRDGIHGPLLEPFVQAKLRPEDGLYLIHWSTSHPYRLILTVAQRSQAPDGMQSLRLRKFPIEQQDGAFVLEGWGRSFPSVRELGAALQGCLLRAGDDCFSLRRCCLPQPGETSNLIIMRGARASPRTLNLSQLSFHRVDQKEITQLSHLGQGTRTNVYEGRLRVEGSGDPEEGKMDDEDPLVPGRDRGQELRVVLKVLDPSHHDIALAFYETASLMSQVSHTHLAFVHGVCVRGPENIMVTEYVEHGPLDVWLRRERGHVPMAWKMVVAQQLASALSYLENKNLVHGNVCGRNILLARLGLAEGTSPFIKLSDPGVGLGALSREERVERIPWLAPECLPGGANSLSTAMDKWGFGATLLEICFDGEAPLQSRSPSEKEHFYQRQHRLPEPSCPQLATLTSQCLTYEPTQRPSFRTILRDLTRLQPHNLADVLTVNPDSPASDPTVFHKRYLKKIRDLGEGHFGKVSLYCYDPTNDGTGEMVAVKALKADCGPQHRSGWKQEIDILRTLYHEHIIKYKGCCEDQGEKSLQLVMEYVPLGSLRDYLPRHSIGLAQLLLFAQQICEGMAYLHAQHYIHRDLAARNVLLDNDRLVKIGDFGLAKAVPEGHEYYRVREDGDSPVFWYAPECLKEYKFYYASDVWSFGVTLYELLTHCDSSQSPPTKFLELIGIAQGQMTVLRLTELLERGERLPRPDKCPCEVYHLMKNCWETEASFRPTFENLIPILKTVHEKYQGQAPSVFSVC
Chain of Tyrosine-protein kinase Fer (Homo sapiens) (P16591 whole entry, looked up): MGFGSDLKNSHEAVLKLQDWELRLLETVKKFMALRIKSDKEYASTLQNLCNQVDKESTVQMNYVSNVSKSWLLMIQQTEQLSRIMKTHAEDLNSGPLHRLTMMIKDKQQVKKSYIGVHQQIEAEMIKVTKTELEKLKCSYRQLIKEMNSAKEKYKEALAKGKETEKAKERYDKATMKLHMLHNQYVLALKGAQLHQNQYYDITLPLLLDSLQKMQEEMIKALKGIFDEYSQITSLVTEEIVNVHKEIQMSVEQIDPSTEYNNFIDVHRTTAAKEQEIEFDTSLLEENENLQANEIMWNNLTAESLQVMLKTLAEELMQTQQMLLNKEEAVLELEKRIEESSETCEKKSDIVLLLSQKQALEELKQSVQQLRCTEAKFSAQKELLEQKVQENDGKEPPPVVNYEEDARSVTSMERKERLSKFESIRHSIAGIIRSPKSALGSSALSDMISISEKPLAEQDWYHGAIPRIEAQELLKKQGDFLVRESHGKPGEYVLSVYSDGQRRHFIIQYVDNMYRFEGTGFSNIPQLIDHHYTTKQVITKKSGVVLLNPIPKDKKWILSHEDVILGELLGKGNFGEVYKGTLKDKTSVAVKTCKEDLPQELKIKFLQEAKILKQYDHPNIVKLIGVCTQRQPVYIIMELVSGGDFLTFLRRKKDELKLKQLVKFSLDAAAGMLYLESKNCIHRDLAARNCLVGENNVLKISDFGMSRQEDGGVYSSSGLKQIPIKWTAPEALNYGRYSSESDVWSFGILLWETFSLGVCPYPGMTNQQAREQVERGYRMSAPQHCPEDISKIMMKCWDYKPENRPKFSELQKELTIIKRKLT
Chain of Tyrosine-protein kinase Fgr (Homo sapiens) (P09769 2-529 limits assumed): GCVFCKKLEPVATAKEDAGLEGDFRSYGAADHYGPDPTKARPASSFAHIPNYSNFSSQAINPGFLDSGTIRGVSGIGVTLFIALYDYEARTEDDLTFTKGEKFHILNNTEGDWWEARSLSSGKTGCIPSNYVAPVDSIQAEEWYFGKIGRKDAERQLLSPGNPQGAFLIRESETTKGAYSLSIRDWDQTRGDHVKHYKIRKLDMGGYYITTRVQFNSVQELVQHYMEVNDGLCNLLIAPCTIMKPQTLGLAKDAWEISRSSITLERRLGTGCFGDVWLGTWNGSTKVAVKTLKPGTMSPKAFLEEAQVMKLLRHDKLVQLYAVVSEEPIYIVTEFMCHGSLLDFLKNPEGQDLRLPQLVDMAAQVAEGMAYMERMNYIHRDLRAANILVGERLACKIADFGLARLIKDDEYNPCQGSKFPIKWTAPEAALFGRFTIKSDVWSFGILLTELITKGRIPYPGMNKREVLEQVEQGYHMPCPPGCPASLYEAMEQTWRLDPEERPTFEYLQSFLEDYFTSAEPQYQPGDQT
Chain of Fibroblast growth factor receptor 4 (Homo sapiens) (P22455 22-802 limits assumed): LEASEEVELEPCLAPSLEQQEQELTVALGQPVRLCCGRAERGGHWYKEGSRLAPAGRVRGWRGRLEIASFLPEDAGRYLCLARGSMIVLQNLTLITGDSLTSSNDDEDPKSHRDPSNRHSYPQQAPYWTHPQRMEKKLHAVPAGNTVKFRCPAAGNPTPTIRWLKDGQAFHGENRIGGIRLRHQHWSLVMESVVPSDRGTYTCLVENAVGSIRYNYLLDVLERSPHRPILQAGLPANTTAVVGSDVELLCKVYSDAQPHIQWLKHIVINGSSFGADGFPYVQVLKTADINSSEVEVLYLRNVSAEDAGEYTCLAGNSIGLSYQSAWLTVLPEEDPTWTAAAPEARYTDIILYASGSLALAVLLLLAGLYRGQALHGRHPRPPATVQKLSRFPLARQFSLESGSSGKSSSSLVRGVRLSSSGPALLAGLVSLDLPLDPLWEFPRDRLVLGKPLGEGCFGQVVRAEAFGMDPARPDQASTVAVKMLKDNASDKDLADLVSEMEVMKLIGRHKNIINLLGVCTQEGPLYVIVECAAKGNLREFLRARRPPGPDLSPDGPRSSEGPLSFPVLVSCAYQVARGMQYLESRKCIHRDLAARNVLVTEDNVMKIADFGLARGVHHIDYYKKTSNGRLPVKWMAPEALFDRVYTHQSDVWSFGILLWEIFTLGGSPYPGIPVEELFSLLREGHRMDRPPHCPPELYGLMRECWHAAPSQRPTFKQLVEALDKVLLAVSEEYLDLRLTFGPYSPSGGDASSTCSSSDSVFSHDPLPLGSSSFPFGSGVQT
Chain of Tyrosine-protein kinase Fes/Fps (Homo sapiens) (P07332 whole entry): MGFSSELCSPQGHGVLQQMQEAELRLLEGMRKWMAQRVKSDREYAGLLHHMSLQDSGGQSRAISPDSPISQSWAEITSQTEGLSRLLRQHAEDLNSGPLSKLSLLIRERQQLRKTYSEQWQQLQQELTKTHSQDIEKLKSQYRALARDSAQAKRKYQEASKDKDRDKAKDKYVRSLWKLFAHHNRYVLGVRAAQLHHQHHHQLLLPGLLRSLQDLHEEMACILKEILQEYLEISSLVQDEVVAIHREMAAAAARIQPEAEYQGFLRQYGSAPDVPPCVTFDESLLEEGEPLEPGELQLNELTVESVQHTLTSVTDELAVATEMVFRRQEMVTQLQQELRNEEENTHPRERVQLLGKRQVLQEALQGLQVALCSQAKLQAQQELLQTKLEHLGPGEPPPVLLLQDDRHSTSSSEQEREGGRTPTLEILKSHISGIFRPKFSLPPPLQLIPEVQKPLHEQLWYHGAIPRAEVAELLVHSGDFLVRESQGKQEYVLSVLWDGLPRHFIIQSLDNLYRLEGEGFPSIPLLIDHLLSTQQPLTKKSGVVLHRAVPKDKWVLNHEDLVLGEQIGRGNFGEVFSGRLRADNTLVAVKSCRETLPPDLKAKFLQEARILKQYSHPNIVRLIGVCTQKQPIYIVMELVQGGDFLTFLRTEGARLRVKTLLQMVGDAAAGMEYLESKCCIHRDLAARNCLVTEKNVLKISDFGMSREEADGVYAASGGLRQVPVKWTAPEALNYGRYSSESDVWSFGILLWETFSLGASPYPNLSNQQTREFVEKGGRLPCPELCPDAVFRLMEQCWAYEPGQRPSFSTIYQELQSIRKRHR

Compound | inhibition [1] [%] | inhibition [2] [%] | inhibition [3] [%] | inhibition [4] [%] | inhibition [5] [%] | inhibition [6] [%] | inhibition [7] [%] | inhibition [8] [%] | inhibition [9] [%] | inhibition [10] [%] | inhibition [11] [%] | inhibition [12] [%] | inhibition [13] [%] | inhibition [14] [%] | inhibition [15] [%] | inhibition [16] [%] | inhibition [17] [%] | inhibition [18] [%] | inhibition [19] [%] | inhibition [20] [%]
O=C(Nc1n[nH]c2cc(-c3ccccc3)ccc12)C1CC1 | 5.6 | 2.97 | 2.53 | 8.51 | 2.95 | 3.3 | 7.98 | 6.47 | 5.96 | -0.91 | 0.83 | 1.51 | 12.8 | 3.64 | 2.3 | 0.48 | 2.82 | -3.75 | -4.78 | 3.71
CCS(=O)(=O)c1ccc(OC)c(Nc2ncc(-c3cccc(-c4ccccc4F)c3)o2)c1 | 2.29 | -0.07 | 0.23 | 6.92 | 40 | 29.3 | 60.6 | 29.3 | 65.5 | 3.01 | 16.3 | 11.9 | 52.1 | 24.9 | 68.4 | 6.25 | 30 | 5.31 | 1.31 | 3.28
CS(=O)(=O)CCNCc1cc(-c2cc3c(Nc4ccc(OCc5cccc(F)c5)c(Cl)c4)ncnc3s2)cs1 | 7.65 | 4.73 | 5.27 | 5.5 | 3.17 | 7.79 | 8.79 | 6 | 6.34 | 5.68 | 1.36 | 2.51 | 4.32 | 0.1 | 0.78 | 2.69 | 6.93 | -4.23 | -4 | 2.21
COc1ccc(C2=C(N3CCc4ccccc43)C(=O)NC2=O)cc1 | 4.91 | 3.03 | 5.04 | 4.17 | 8.02 | 4.11 | 6.4 | 8.71 | 8.26 | 2.43 | 1.06 | 5.11 | 3.99 | 1.27 | 2.89 | 3.27 | 2.59 | 5.76 | -5.5 | 4.63
COc1cc2ncn(-c3cc(OCc4ccccc4C(F)(F)F)c(C(C)=O)s3)c2cc1OC | 7.96 | 2.84 | 2.74 | 2.64 | 2.73 | 3.27 | 9.16 | 2.58 | 6.41 | -0.33 | 0.4 | 3.6 | 6.26 | 1.7 | 1.67 | 1.77 | 5.32 | 1.44 | -0.07 | 1.52
CCC(=O)Nc1ccc(C)c(-c2ccc(C(=O)NCC3CC3)cc2)c1 | 1.35 | 3.63 | 2.61 | 2.39 | 4.4 | 3.64 | 5.39 | 2.42 | 2.89 | 2.19 | 1 | 1.7 | 4.31 | 0.67 | 4.22 | 3.07 | 3.74 | – | -0.87 | 2.6
COc1ccc(-c2ccc3c(NC(=O)C4CC4)n[nH]c3n2)cc1 | 3.63 | 0.69 | 0.62 | -1.21 | 0.21 | 0.09 | 0.42 | 1.8 | 0.95 | -0.34 | 0.39 | 3.05 | 6.74 | -0.58 | 0.09 | 0.61 | 3.42 | -3.58 | -0.42 | 2.92
Cc1nnc(-c2ccc(C)c(-c3ccc(C(=O)NCc4ccc(Cl)cc4)cc3)c2)o1 | 3.71 | 2.32 | 1.83 | -2.72 | -1.85 | 0.07 | 11.1 | 1.78 | -1.81 | – | -3.75 | 4.76 | 1.82 | 2.48 | 2.52 | 2.13 | 0.77 | 2.22 | -3.78 | 2.85
COc1cc(C)c(N(C)C(=O)CN(C)C)cc1Nc1nc(Nc2cccc(F)c2C(N)=O)c2cc[nH]c2n1 | 23 | 5.04 | 10.7 | 0.07 | -3.58 | -2.28 | -2.01 | -0.36 | -2.8 | -3.66 | -2.22 | 0.53 | 2 | -0.09 | 1.09 | 1.42 | 2.03 | 0.68 | -1.64 | 1.86
CN(C)c1ccc2c(c1)/C(=C/Nc1ccc(S(N)(=O)=O)cc1)C(=O)N2 | 8.18 | 0.6 | 0.4 | 3.54 | 15.3 | 5.56 | 31.6 | 7.1 | 29.6 | 1.99 | 3.82 | 2.49 | 16.7 | 1.02 | 12.6 | 3.53 | 17.7 | 0.41 | 17.2 | 3.54
NC(=O)Cc1ccccc1Oc1nccc(-c2c(-c3ccc(F)cc3)ncn2C2CCNCC2)n1 | 4.36 | 1.68 | 2.12 | 5.6 | 3.15 | 1.69 | 5.26 | 3.66 | 3.8 | 0.37 | 0.51 | 0.84 | 2.97 | 0.07 | 0.23 | -1.59 | 1.61 | -3.58 | -2.45 | 0.04
COc1cccc(/C=N/Nc2ncnc3c2cnn3-c2cccc(OC)c2)c1 | 3.78 | 3.43 | 3.25 | 4.2 | 2.4 | 5.34 | 6.12 | 4.59 | 5.11 | 2.44 | 0.32 | 1.37 | 8.08 | 3.79 | 0.71 | 0.18 | 4.83 | -0.05 | -1.11 | 3.49
NS(=O)(=O)c1ccc(Nc2cc(-c3ccc(O)c(F)c3)n[nH]2)cc1 | 14.1 | -3.61 | -0.97 | -2.91 | 8.63 | -4.17 | 9.61 | 1.11 | 8.58 | 1.23 | 0.53 | 0.78 | 13.7 | 2.34 | 14.3 | 33.7 | 79.4 | 5.5 | 5.71 | 8.31
COc1ccc2cc(-c3c(-c4ccncc4)nc(-c4ccc([S+](C)[O-])cc4C)n3C)ccc2c1 (configuration not stated) | 3.2 | -0.52 | -1.2 | -0.12 | 2.93 | -0.56 | 2.09 | 1.3 | 3.02 | 2.92 | 2.85 | 0.53 | 4.65 | 0.86 | 5.84 | -0.09 | -1 | 0.23 | 0.94 | 0.37
COc1cc(Nc2ncc(-c3ccccc3)o2)cc(OC)c1OC | 2.66 | 0.68 | -1.45 | -3.33 | 8.79 | 4.47 | 27 | 1.69 | 16.6 | -0.19 | 1.36 | 3.9 | 29.4 | 8.63 | – | 61.7 | 90.8 | 14.2 | 6.55 | -1.23
